This is a sample that favours compounds with a hit; in the whole collection about 4.6% have one here.
Epigenetic derep: regulators of epigenetic silencing causing reporter derepression in mouse cells; murine LDR cells, GFP reporter derepression, 30 h; Potency, µM (titrated, usually from 53.9 µM), for the others: at the top dose GFP activation, most hits filed as activators; actives 0.2% (n = 280,000); AID 1865; active means well fitted activation curve with a large enough effect; inconclusive means small, poorly fitted or top-dose-only effect; further: potency means the concentration at half of the fitted maximal effect; % of control where 0% means no effect; nearly all actives have a fitted effect of over 60% in size
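Derepression of a silenced CMV-GFP reporter in murine LDR cells is scored by enumerating GFP-positive cells with a laser-scanning microplate cytometer after 30 hours of treatment at 37 C.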
D1 potentiator: potentiators of human D1 dopamine receptor; P21728; HEK293 TREx D1 cells, calcium flux, dopamine EC20 potentiation; potentiation, % at 10 µM; actives 0.036% (n = 360,000); in the data active means potentiation above about 30%; further: 0% is about no effect
TRHR agonist: TRH receptor (human) agonism; P34981; TRHR cells, calcium flux fluo-8, FDSS agonist mode; activation, % at 2 µM; actives 0.18% (n = 360,000); further: 0% is about no effect
Target sequence (P34981 whole entry, looked up): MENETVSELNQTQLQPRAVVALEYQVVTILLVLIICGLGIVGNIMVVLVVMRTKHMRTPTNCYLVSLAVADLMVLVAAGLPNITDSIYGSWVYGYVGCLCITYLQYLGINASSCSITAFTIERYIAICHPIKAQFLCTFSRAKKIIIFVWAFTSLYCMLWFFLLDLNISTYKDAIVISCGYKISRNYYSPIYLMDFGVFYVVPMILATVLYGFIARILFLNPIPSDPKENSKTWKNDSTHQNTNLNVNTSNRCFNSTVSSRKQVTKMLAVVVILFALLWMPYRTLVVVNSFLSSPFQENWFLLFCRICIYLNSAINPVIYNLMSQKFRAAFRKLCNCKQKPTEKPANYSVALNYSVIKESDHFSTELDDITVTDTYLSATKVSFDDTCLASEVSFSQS
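Fluo-8-loaded TRHR cells; 10 s baseline, compound added, kinetic Ca2+ fluorescence read 1/s, agonist mode.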
D1 antag: antagonists of human D1 dopamine receptor; HEK293 TREx D1 cells, calcium flux, dopamine EC80; active compounds read low; actives 3.2% (n = 360,000); P21728; activity change, negative = inhibition, % at 10 µM; in the data active means activity change below about -30%; further: on the % scale 0 is the no-effect control and ±100 the full control effect
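After overnight tetracycline induction at 30 C, force-coupled D1 HEK293 cells took up a no-wash calcium dye at room temperature. Compounds were added and monitored 180 s, and the response to EC80 dopamine was then recorded.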
D1 ag: human D1 receptor agonism; P21728; HEK293 T-REx D1 cells, calcium flux, agonist mode; activation, % at 2 µM; actives 1% (n = 360,000); AID 504660; further: 0% is about no effect
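Agonism was scored from calcium flux recorded over 180 s (1 read/s) after pintool compound addition, following a 10-cycle baseline. Cells were inducible force-coupled HEK293 TREx D1, plated overnight at 30 C and loaded with no-wash calcium dye.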
TRHR enhancer: allosteric enhancers of human TRH receptor. actives 0.66% (n = 360,000). AID 493056. enhancement, % at 2 µM. TRHR cells, fluo-8 calcium fluorescence, EC20 TRH enhancement. P34981; in the data active means enhancement above about 30%; further: 0% is about no effect
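Enhancer read-out: after compound pinning and an initial kinetic agonist-mode read, an EC20 of TRH (10 nM final) was injected and fluo-8 calcium signal (Ex 480/Em 530) followed at 1 s/cycle for 100 cycles in TRHR-expressing cells.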
* marks the source's active call; other numbers are inactive results; ? = inconclusive; nt = not tested or not shown; [ ] = dose if it differs, or a comment. Unless noted, no stated cut-off is given here; in the data, active means activation above about 30%; inactive means the rest.

SMILES	Epigenetic derep	D1 potentiator	TRHR agonist	D1 antag	D1 ag	TRHR enhancer
Cc1ccccc1-c1nn2c(=O)cc(CN3CCN(S(=O)(=O)c4ccc(Cl)cc4)CC3)nc2s1	0%	-6	0	-30*	-1	-1
Cc1ccc(C)c(NC(=O)CN2C(=O)c3cccc4cccc2c34)c1	1%	8	1	0	0	0
CC(=O)CC1(C)OC(N)=C(C#N)C1(C#N)C#N (centres undefined)	0%	4	0	-30*	0	9
COc1ccc(S(=O)(=O)N2CCCC(C(=O)NCCC(C)C)C2)cc1 (centres undefined)	-2%	-8	-1	-30*	5	3
O=c1c2sc3ccccc3c2n(Cc2cccc(C(F)(F)F)c2)c(=O)n1Cc1ccc(F)cc1	1%	-1	-2	-8	10	8
C[C@@H](NC(=O)c1nc[nH]c1C(=O)NCC(=O)OCc1ccccc1)c1ccccc1	nt	-7	-1	-23	0	30*
O=C(O)C(c1ccccc1)N1C(=O)/C(=C\c2ccc(O)c(O)c2)SC1=S (centres undefined)	nt	1	32*	-3	23	-3
CCN(CC)Cc1c(-c2ccccc2)[nH]c2ccc(C)cc2c1=O	7%	-13	0	-48*	0	10
Cc1ccc(C)c(Cn2c(=O)n(Cc3ccccc3)c(=O)c3c2c2cc(C)ccc2n3C)c1	-2%	-1	0	4	2	-2
COc1ccc(CCNC(=O)CN(C2CCCCC2)S(C)(=O)=O)cc1OC	2%	-9	-1	-1	4	-7
C=C/C1=C/Cc2ccccc2[C@H](C[N+](=O)[O-])C(C(C)=O)(C(=O)OC)C1 (some centres undefined)	5%	nt	nt	nt	nt	nt
C/C(N)=C(/C#N)C(=O)CSc1nnnn1-c1ccc(C)cc1	0%	-5	0	-44*	4	-27
COc1ccc(C2(c3ccc(OC)cc3)NC(=O)N(CC(=O)Nc3ccccc3C(F)(F)F)C2=O)cc1	nt	-9	1	7	2	-13
C/C(=N\OCC(=O)OCC(=O)NC(=O)c1ccccc1)c1ccc2c(c1)OCO2	nt	1	1	-40*	3	-2
CSc1ncc(C(=O)N2CCN(c3ccc(Cl)cc3)CC2)c(C)n1	0%	-3	-1	8	2	7
Cc1cc(NC(=O)CCSc2nc(-c3ccco3)cc(C(F)(F)F)n2)no1	-2%	-4	0	-13	55*	-1
Cc1cccc(Oc2ccc(NC(=O)C3=CC=CN4CCS(=O)(=O)N=C34)cc2)c1	nt	-9	0	-36*	13	-4
Cc1ccc(C(=O)N2CCCCC2C(=O)O)o1 (centres undefined)	-5%	-1	0	5	1	-3
CCOc1cc(C(=S)N2CCOCC2)ccc1OS(=O)(=O)c1ccc(NC(C)=O)cc1	0%	-5	1	-33*	7	-3
CCc1ccc(-c2cc(C)no2)cc1S(=O)(=O)N1CCCN(Cc2ccc(F)cc2)C1	nt	-4	1	-31*	7	-6
Cn1nnnc1SCCCNCc1ccc(-c2ccc(Br)cc2)o1	-3%	0	1	-21	41*	2
O=C(Cc1ccccc1)NC1(O)C(=O)c2ccccc2C1=O	2%	-6	0	-35*	1	-21
COc1ccc(-c2nnc(SCC(=O)c3ccc(NC(C)=O)cc3)o2)cc1OC	3%	4	1	10	2	-2
COc1ccc(N2C(=O)c3cccc4cccc(c34)C2=O)cc1	nt	-4	0	8	1	-2
Cc1cc(C)c(C)c(S(=O)(=O)Nc2cccc(-n3cnnn3)c2)c1C	nt	-5	0	-33*	7	6
SMILES	Epigenetic derep	D1 potentiator	TRHR agonist	D1 antag	D1 ag	TRHR enhancer
Cc1ccc(-c2nnc(SCC(=O)NCCC(C)C)nc2-c2ccc(C)cc2)cc1	12%	-3	0	-8	15	1
COc1ccc(CCN(C)CC(O)COC(c2ccc(F)cc2)c2ccc(F)cc2)cc1OC (centres undefined)	nt	-19	2	-27	33*	3
CCOC(=O)c1c(NC(=O)CSc2nnc(-c3ccccc3)o2)sc(C(C)=O)c1C	2%	-2	0	-2	1	-2
Cc1ccc2nc(N=C(N)N)nc(C)c2c1	-3%	-9	0	-52*	1	-9
Cc1ccc(Cl)cc1NC(=O)COCc1cc(-c2ccco2)on1	-3%	3	1	1	0	-7
CCOc1cc2[nH]c(=O)n(CCCC(=O)N3CCN(c4ccc(OC)cc4)CC3)c(=O)c2cc1OCC	-1%	0	-1	-1	1	4
CC(=O)c1c(C)[nH]c(C(=O)OCC(=O)c2c[nH]c3ccccc23)c1C	nt	-3	0	-31*	4	-1
COc1ccc(N2CCN(C(=O)CCS(=O)(=O)c3cc4c(cc3Cl)NC(=O)CO4)CC2)cc1	0%	-1	0	-64*	-2	11
CCC1CN2CCC1CC2[C@@H](NC(=S)Nc1cc(C(F)(F)F)cc(C(F)(F)F)c1)c1cccc2ccc(OC)cc12 (some centres undefined)	-1%	nt	nt	nt	nt	nt
CC(C)c1ccc(-c2nnc3n(CCc4ccccc4)c(=O)c4ccccc4n23)cc1	0%	-1	0	2	0	5
COc1ccc(OC)c(NC(=O)c2nnn(CC(=O)Nc3ccc(C(C)C)cc3)c2N)c1	8%	3	1	-4	1	-2
COc1cccc(N2CCN(C(=O)c3ccc(CS(=O)Cc4ccccc4Cl)o3)CC2)c1 (centres undefined)	nt	-4	-1	-10	0	1
COc1ccccc1OCCNC(=O)Cc1ccc(Cl)c(Cl)c1	3%	-3	-3	-34*	4	-5
CN(CC(=O)Nc1cccc(F)c1)C(=O)c1ccc(COc2ccccc2)cc1	nt	-2	-1	1	12	0
CCOc1ccc(Sc2cc(C(=O)NC(C)c3ccccc3)c3ccccc3n2)cc1 (centres undefined)	11%	-3	1	-30*	-3	-6
C[C@@H](NC(=O)c1[nH]cnc1C(=O)Nc1ccccc1)c1ccccc1	nt	2	1	nt	-2	36*
FC(F)(F)c1cc(-c2ccccc2)nc(NCC2CCCO2)n1 (centres undefined)	0%	3	0	7	0	4
CCC(=O)N1CCc2cc(S(=O)(=O)NCCC(=O)N3CCN(c4ccccc4)CC3)ccc21	nt	-3	1	3	6	-5
CCOc1ccccc1-c1nc(Cn2c(=O)cc(C)c3c(C)nn(-c4ccccc4)c32)c(C)o1	1%	2	0	-1	-1	4
CCN(CC)c1ccc2cc(-c3nc4ccccc4n3C)c(=O)oc2c1	7.1µM*	-2	144*	-15	278*	31*
O=C(NCCOc1ccccc1)c1ccccc1[N+](=O)[O-]	-6%	-2	0	1	1	4

Source: PubChem (National Center for Advancing Translational Sciences (NCATS))
